Structures are written as SMILES. Unmarked numbers belong to inactive results.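 The calls were made as follows: active = compounds whose dose series gives a full or clear partial fitted curve of increased nuclear translocation; inconclusive = weak partial curve or effect only at the top dose; inactive = no dose-dependent translocation response.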

Potency data for 29 molecules are collected here from PubChem BioAssay (NCATS).
Potency is read from the fitted curve at half-maximal effect.

Sequence of Glucocorticoid receptor (Homo sapiens) (P04150 whole entry, looked up): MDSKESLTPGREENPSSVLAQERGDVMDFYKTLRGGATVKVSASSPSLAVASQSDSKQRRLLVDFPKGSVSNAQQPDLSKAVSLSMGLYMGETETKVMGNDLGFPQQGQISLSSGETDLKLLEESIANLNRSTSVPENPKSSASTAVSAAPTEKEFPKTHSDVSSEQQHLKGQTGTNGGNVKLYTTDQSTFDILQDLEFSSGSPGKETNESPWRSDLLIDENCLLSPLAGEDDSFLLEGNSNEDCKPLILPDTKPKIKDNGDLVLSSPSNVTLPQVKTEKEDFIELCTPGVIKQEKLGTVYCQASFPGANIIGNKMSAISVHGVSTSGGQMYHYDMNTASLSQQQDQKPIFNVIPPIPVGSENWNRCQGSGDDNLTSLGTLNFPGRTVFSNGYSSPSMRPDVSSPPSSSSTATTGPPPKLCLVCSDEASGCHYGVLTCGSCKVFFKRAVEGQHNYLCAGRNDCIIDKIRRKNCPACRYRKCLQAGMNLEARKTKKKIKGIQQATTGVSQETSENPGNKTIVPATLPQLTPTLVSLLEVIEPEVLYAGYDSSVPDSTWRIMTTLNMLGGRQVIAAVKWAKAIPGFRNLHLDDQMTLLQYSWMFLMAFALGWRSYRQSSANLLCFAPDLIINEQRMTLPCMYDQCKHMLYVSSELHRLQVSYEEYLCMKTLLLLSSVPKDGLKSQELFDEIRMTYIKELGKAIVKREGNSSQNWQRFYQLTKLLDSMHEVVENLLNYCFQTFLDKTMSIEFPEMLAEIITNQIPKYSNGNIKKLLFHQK

The assay has as its target Glucocorticoid receptor (Homo sapiens) (UniProt P04150). The assay can be described thus: GR-GFP Redistribution (AID 450). The following applies: U2OS GR-GFP nuclear translocation, laser cytometry, 2 h.
`O=C(O)c1ccccc1-c1ccccc1C(=O)c1ccccc1`: the Potency is above 46 µM.

Take `O=C1c2ccccc2C(=O)c2c(Nc3cc4c5c(ccc6c7ccc8c9c(cc(Nc%10cccc%11c%10C(=O)c%10ccccc%10C%11=O)c(c3c56)c97)-c3ccccc3C8=O)C(=O)c3ccccc3-4)cccc21`: the Potency is above 46 µM.

As for `O=S(=O)(O)c1ccc(NN(c2c(O)ccc3ccccc23)S(=O)(=O)O)cc1`, the Potency was above 46 µM.

With `O=S(=O)(O)c1ccc(-c2nnc(-c3ccccn3)nc2-c2ccc(S(=O)(=O)O)o2)o1`, the Potency was above 46 µM.

For `C[C@@H]1CCCC(CC(=O)O)(CC(=O)O)C1`, the Potency was above 46 µM.

For the molecule `CN(C)c1ccc(C(c2ccc(N(C)C)cc2)c2ccc([N+](=O)[O-])cc2)cc1`, the Potency was above 46 µM.

Take `O=C(O)C1C(C(=O)O)C(C(=O)O)C1C(=O)O` (centres undefined): the Potency was above 46 µM.

Regarding `Nc1nc(C(=O)O)c(N=Nc2ccccc2)c(=O)[nH]1`, the Potency is above 46 µM.

On to `S=c1nc(-c2nc(=S)[nH]c3c2CCCCCCCCCC3)c2c([nH]1)CCCCCCCCCC2`, for which the Potency was above 46 µM.

Turning to `N#CCCn1c(=O)c(-c2cc(F)cc(F)c2)nc2cnc(Oc3cccc(Cl)c3)nc21`, the Potency was above 9.22 µM.

For the molecule `O=C(O)c1cc(C(=O)O)cc(N2C(=O)c3ccccc3C2=O)c1`, the Potency was above 46 µM.

Consider `O=S(=O)(O)c1cc(S(=O)(=O)O)c2c(N=Nc3cccc4ccccc34)c(O)ccc2c1`, for which the Potency is above 46 µM.

In the case of `Cc1ccc(N=Nc2c(O)ccc3cc(S(=O)(=O)O)ccc23)cc1`, the Potency is above 46 µM.

Consider `Cc1ccc(N=Nc2c(O)c(S(=O)(=O)O)cc3cc(S(=O)(=O)O)ccc23)c(C)c1`, for which the Potency is above 46 µM.

For `CN(Cc1cc(Br)cc(Br)c1O)Cc1c(O)ccc2ccccc12`, the Potency was above 46 µM.

Consider `O=C(O)CC(CC(=O)O)C(=O)O`, for which the Potency was above 46 µM.

For `O=S(=O)(O)c1cc(O)c2c(O)c(N=Nc3cccc4ccccc34)c(S(=O)(=O)O)cc2c1`, the Potency is above 46 µM.

Consider `COCCn1c(=O)c(-c2ccc(OC)cc2)nc2cnc(Oc3ccccc3)nc21`, for which the Potency is above 9.22 µM.

As to `O=S(=O)(O)c1ccc(N=Nc2ccc3c(S(=O)(=O)O)cccc3c2O)c2ccccc12`, the Potency is above 46 µM.

Regarding `CN(C)CN1CSC(=S)N(CN(C)C)C1`, the Potency was above 46 µM.

As to `FC(F)(F)c1cc(NC(=S)N2c3ccccc3-n3cccc3[C@H]2c2cccnc2)cc(C(F)(F)F)c1`, the Potency is above 46 µM.

Take `COc1ccc([C@@H](C)c2cc3c(cc2O)OCO3)cc1`: the Potency is above 46 µM.

Regarding `CN(C)Cc1cc(C(C)(C)C)cc(CNC2CCCCC2)c1O`, the Potency is above 46 µM.

As for `O=S(=O)(O)c1ccc2c(N=Nc3c(O)ccc4ccccc34)cccc2c1`, the Potency was above 46 µM.

Consider `Nc1cc2c(nc3c4ccccc4c(N)cc3[n+]2-c2cccc3ccccc23)c2ccccc12` (tested in a mixture with another compound), for which the Potency is above 46 µM.

With `O=S(=O)(O)c1ccc2c(N=Nc3cccc4ccccc34)c(O)c(S(=O)(=O)O)cc2c1`, the Potency is above 46 µM.

Consider `S[C@@H]1CCCN(Cc2ccccc2)C1`, for which the Potency is above 46 µM.

Consider `CS(=O)(=O)c1ccc(/C=N\NC(N)=S)cc1`, for which the Potency was above 46 µM.

With `N#CC(=NCCO)C1=C(O)c2ccccc2C1=O`, the Potency is above 46 µM.
